PubChem BioAssay (NCATS)
Inconclusive results are not listed. Where a call stands in place of a potency, no number is given. Activity calls are given as the source filed them. Calls follow the shape of the dose curve; as a rule, active = well fitted cell-killing curve with a large enough effect; inconclusive = small, poorly fitted or top-dose-only effect, or effect the other way; inactive = flat fitted curve, though single readings scatter.

experiment: qHTS of pediatric cancer cell lines to identify multiple opportunities for drug repurposing: Confirmatory screen for Rh18 cells (AID 1347125); settings: Rh18 rhabdomyosarcoma cells, viability; series mostly up to 45.9 µM; also: nearly all actives have a fitted effect of over 55% in size
Source text: Drug repurposing or repositioning has been offered as a strategy for drug development in oncology programs. This approach has special potential for childhood cancers and other rare or orphan diseases, where the expected return on new drug development has been a disincentive to pharmaceuticals.
In this project we exploit the poly-pharmacology of drugs to discover new indications via phenotypic screening of a panel of 19 well-characterized cell lines derived from solid tumors seen in children and adolescents. The goal is to identify approved drugs with previously unrecognized anticancer properties that has the potential to reveal new mechanisms and biological processes involved in carcinogenesis or drug resistance. We employed a titration-based paradigm (quantitative high-throughput screening or qHTS), where all compounds were tested at multiple concentrations for their effect on cell viability. Concentration-response curves (CRCs) were derived directly from the primary screen, and both potency and efficacy values were used to identify compounds with robust bioactivity profiles. We screened the NIH Chemical Genomics Center (NCGC) Pharmaceutical Collection (NPC) and Mechanism Interrogation Plate (MIPE) small molecule collections of approved and investigational compounds against these cell lines; and measured metabolically active cells after 48 hours of compound treatment as a proxy for cell viability.
Assay Submitter: Nathalia J. Martinez, National Center for Advancing Translational Sciences, National Institutes of Health, Rockville, MD, USA; email: natalia.martinez@nih.gov
[1] Shen, M et al. Quantitative high-throughput phenotypic screening of pediatric cancer cell lines identifies multiple opportunities for drug repurposing. Oncotarget 2017 Dec 19;9(4):4758-4772. PMID 29435139.
The cells were obtained from University of North Carolina (UNC), Pediatric Preclinical Testing Program (PPT), and Coriell Institute (CI).
qHTS cell viability assay:
Cells were assayed in growth media at a density of 500-1,000 cells/well. Five microliters of cells were dispensed into 1,536-well, white, solid-bottom, TC-treated plates (Greiner Bio One) using a multidrop dispenser and incubated at 37 degrees C, 5% CO2, under a humidified atmosphere for 5 hours. Twenty-three nanoliters of compounds and controls (neutral control DMSO or positive control bortezomib at final concentration of 2.3 µM) were subsequently transferred by Kalypsys pintool. For primary screens, the MIPE collection was tested at 11-point dilutions (final concentrations range from 0.78 nM to 46 µM) and the NPC collection at 8-point dilutions (final concentrations range from 0.59 nM to 46 µM). Compounds tested in follow-up screens were assayed at 11-point dilutions. Cells were incubated for 48 hours, followed by addition of 3 µL of CellTiter-Glo (Promega). After a 15 min incubation at room temperature, samples were analyzed for luminescence intensity using a ViewLux High-throughput CCD imager equipped with clear filters.
Potency is read from the fitted curve at half-maximal effect.

With `CN(C)/N=N/c1nc[nH]c1C(N)=O` as the molecule, how does the Potency read?
Its Potency is “inactive”.

For `CC(C)(C(=O)c1cccnc1)c1cccnc1`, which Potency is on record?
The Potency was “inactive”.

With `CC(=O)O[C@]1(C(C)=O)CC[C@H]2[C@@H]3C[C@H](C)C4=CC(=O)CC[C@]4(C)[C@H]3CC[C@@]21C` as the molecule, how does the Potency read?
The Potency was “inactive”.

With `NC(CO)(CO)CO` as the molecule, how does the Potency read?
Its Potency is “inactive”.

With `CC(=O)Oc1ccc(C(c2ccc(OC(C)=O)cc2)c2ccccn2)cc1` as the molecule, how does the Potency read?
The Potency was “inactive”.

With `COc1cccc2c1C(=O)c1c(O)c3c(c(O)c1C2=O)C[C@@](O)(C(=O)CO)C[C@@H]3O[C@H]1C[C@H](N)[C@H](O)[C@H](C)O1` as the molecule, how does the Potency read?
Its Potency is 5.22 µM (active).

Which Potency does the source give for `C[C@H]1C[C@H]2[C@@H]3CCC4=CC(=O)C=C[C@]4(C)[C@@]3(Cl)[C@@H](O)C[C@]2(C)[C@@]1(O)C(=O)CO` here?
The Potency was “inactive”.

Which Potency does the source give for `CCCCC(=O)O[C@]1(C(=O)CO)CC[C@H]2[C@@H]3CCC4=CC(=O)CC[C@]4(C)[C@H]3[C@@H](O)C[C@@]21C` here?
Its Potency is “inactive”.

Which Potency does the source give for `C[C@]12C=CC(=O)C=C1CC[C@@H]1[C@@H]2[C@@H](O)C[C@@]2(C)[C@H]1CC[C@]2(O)C(=O)CO` here?
The Potency was “inactive”.

With `CCCCCCC[N+](CC)(CC)CCCCc1ccc(Cl)cc1` as the molecule, how does the Potency read?
The Potency was 13.1 µM (active).

Which Potency does the source give for `C[C@@H]1CN(CCCn2c3ccccc3c3ccccc32)C[C@H](C)N1` here?
Its Potency is 26.1 µM (active).

Which Potency does the source give for `O=C(CCCN1CCC(O)(c2ccc(Br)cc2)CC1)c1ccc(F)cc1` here?
The Potency was “inactive”.

Which Potency does the source give for `COc1c(C)c2c(c(O)c1C/C=C(\C)CCC(=O)O)C(=O)OC2` here?
The Potency was 1.31 µM (active).

With `CC(=O)OCC(=O)[C@@]1(O)CC[C@H]2[C@@H]3CCC4=CC(=O)C=C[C@]4(C)[C@H]3[C@@H](O)C[C@@]21C` as the molecule, how does the Potency read?
Its Potency is “inactive”.

Which Potency does the source give for `C[C@@H]1C[C@H]2[C@@H]3CCC4=CC(=O)C=C[C@]4(C)[C@@]3(F)[C@@H](O)C[C@]2(C)[C@H]1C(=O)CO` here?
The Potency was “inactive”.

Which Potency does the source give for `CC1(C)O[C@@H]2C[C@H]3[C@@H]4CCC5=CC(=O)CC[C@]5(C)[C@@]4(F)[C@@H](O)C[C@]3(C)[C@]2(C(=O)CCl)O1` here?
Its Potency is “inactive”.

Which Potency does the source give for `CN(C)C(=S)SC(=S)N(C)C` here?
Its Potency is 5.22 µM (active).

Which Potency does the source give for `CC(=O)OCC(=O)[C@@]1(OC(C)=O)[C@@H](C)C[C@H]2[C@@H]3C[C@H](F)C4=CC(=O)C=C[C@]4(C)[C@@]3(F)[C@@H](O)C[C@@]21C` here?
The Potency was “inactive”.

With `NC(=O)CC[C@@H]1NC(=O)[C@H](Cc2ccccc2)NC(=O)[C@H](Cc2ccc(O)cc2)NC(=O)CCSSC[C@@H](C(=O)N2CCC[C@H]2C(=O)N[C@@H](CCCN=C(N)N)C(=O)NCC(N)=O)NC(=O)[C@H](CC(N)=O)NC1=O` as the molecule, how does the Potency read?
The Potency was “inactive”.

With `C[C@]12CCC(=O)C=C1CC[C@H]1[C@@H]3CC[C@](O)(C(=O)CO)[C@@]3(C)C[C@H](O)[C@@]12F` as the molecule, how does the Potency read?
The Potency was “inactive”.

For `C[C@@H]1C[C@H]2[C@@H]3C[C@H](F)C4=CC(=O)C(Cl)=C[C@]4(C)[C@@]3(F)[C@@H](O)C[C@]2(C)[C@@]1(O)C(=O)CO`, which Potency is on record?
The Potency was 26.1 µM (active).

With `CC(=O)[C@H]1CC[C@H]2[C@@H]3C[C@H](C)C4=CC(=O)CC[C@]4(C)[C@H]3[C@@H](O)C[C@]12C` as the molecule, how does the Potency read?
Its Potency is “inactive”.

With `CC1(C)O[C@@H]2C[C@H]3[C@@H]4C[C@H](F)C5=CC(=O)CC[C@]5(C)[C@H]4[C@@H](O)C[C@]3(C)[C@]2(C(=O)CO)O1` as the molecule, how does the Potency read?
The Potency was “inactive”.

With `CC(=O)Oc1ccc2c(c1)CC[C@@H]1[C@@H]2CC[C@]2(C)[C@@H](O)CC[C@@H]12` as the molecule, how does the Potency read?
Its Potency is “inactive”.

Which Potency does the source give for `CCCC(=O)O[C@]1(C(=O)CO)CC[C@H]2[C@@H]3CCC4=CC(=O)CC[C@]4(C)[C@H]3[C@@H](O)C[C@@]21C` here?
The Potency was “inactive”.

For `CCC(C(=O)OCCN(CC)CC)c1ccccc1` (stereo not drawn), which Potency is on record?
Its Potency is “inactive”.

Which Potency does the source give for `C=C1C[C@H]2[C@@H]3C=C(C)C4=CC(=O)CC[C@]4(C)[C@H]3CC[C@]2(C)[C@@]1(OC(C)=O)C(C)=O` here?
Its Potency is “inactive”.

With `C[n+]1c2cc(N)ccc2cc2ccc(N)cc21` (tested in a mixture with another compound) as the molecule, how does the Potency read?
The Potency was 5.85 µM (active).

Which Potency does the source give for `COCc1c(C(C)C)nc(C(C)C)c(/C=C/[C@@H](O)C[C@@H](O)CC(=O)O)c1-c1ccc(F)cc1` here?
Its Potency is 0.522 µM (active).

Which Potency does the source give for `CCOc1ccc2nc3cc(N)ccc3c(N)c2c1` here?
Its Potency is “inactive”.

With `C[C@]12C=CC(=O)C=C1[C@@H](F)C[C@@H]1[C@@H]2[C@@H](O)C[C@@]2(C)[C@H]1CC[C@]2(O)C(=O)CO` as the molecule, how does the Potency read?
The Potency was “inactive”.

With `CC(=O)OCC(=O)[C@@]12OC(C)(C)O[C@@H]1C[C@H]1[C@@H]3C[C@H](F)C4=CC(=O)C=C[C@]4(C)[C@@]3(F)[C@@H](O)C[C@@]12C` as the molecule, how does the Potency read?
The Potency was “inactive”.

Which Potency does the source give for `CCCCC(CC)CN=C(N)NC(N)=NCCCCCCN=C(N)NC(N)=NCC(CC)CCCC` (stereo not drawn) here?
The Potency was 13.1 µM (active).
